# Several values for one entry are separate records, joined by “and”; a condition that tells them apart may be missing. Equal entries are not always repeated. Screen size: about 390,000 compounds; about 4,000 (1%) were called active. Inconclusive results (about 7%) are left out. Calls follow the shape of the dose curve; as a rule, active = well fitted inhibition curve with a large enough effect; inconclusive = small, poorly fitted or top-dose-only effect, or another doubt; inactive = no such curve, though single readings can be large or run the other way. What follows is part of a selection rich in actives, with near analogues and random picks from the rest. Some compounds were tested as several samples or in several runs, with calls that do not always agree.
# Target: DNA polymerase iota (Homo sapiens) (UniProt Q9UNA4)
# Sequence (Q9UNA4 whole entry, looked up): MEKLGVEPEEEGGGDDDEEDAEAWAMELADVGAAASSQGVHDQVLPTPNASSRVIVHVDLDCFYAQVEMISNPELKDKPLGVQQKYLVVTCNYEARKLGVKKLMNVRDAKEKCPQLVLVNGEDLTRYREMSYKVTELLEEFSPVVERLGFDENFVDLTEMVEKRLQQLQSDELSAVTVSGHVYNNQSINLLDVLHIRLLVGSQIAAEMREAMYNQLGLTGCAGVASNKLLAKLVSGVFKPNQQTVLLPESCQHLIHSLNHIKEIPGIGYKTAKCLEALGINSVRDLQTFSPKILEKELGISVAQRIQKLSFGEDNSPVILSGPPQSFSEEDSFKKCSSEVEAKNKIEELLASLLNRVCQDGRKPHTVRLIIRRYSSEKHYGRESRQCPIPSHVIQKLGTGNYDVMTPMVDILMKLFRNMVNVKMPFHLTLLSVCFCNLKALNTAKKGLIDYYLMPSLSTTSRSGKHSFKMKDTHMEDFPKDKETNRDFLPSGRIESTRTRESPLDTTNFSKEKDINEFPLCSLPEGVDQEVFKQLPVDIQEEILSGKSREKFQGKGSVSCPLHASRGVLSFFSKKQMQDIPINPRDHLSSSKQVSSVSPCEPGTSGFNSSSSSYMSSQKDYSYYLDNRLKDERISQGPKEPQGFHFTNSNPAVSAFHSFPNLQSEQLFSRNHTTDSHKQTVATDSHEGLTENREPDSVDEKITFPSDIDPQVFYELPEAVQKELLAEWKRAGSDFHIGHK
# Assay: qHTS for Inhibitors of Polymerase Iota
# Conditions: Pol iota fluorescent replication assay, 10 min; series mostly up to 115 µM; activity, negative = inhibition: at the top concentration
# Outline: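 Fluorescent replication assay read twice, at 0 min and 10 min after adding 50 nM (final) substrate. Enzyme (10 nM) and compounds were first incubated 15 min at room temperature; enzyme-free buffer wells were negative controls.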
# Potency is read from the fitted curve at half-maximal effect.
Compound,Potency,"activity, negative = inhibition"
COc1ccc(CNC(=O)c2ccc(NC(=O)N3CC4CCCN4c4ccccc43)cc2)cc1 (centres undefined),,29.1% (inactive)
CS(=O)(=O)N(CC(=O)NCc1ccco1)c1ccc2c(c1)OCO2,70.8 µM (active),
CCc1nnc(NC(=O)CCC(=O)NCc2ccccc2OC)s1,,14.9% (inactive)
N#Cc1ccc[n+](CC(=O)c2ccc(O)c(O)c2)c1,0.891 µM (active),
CN(C)C(CNC(=O)c1cccc(C#N)c1)c1ccco1 (centres undefined),,-7.23% (inactive)
Cc1cc(C(=O)OCC(=O)NCc2ccco2)c(C)n1-c1ccccc1,22.4 µM (active),
COc1cc(/C=C/C(=O)OCC(=O)NC2CC2)cc(OC)c1OC,,-18% (inactive)
CCCOc1ccc(C2c3c(-c4ccccc4O)n[nH]c3C(=O)N2Cc2cccnc2)cc1 (centres undefined),,-8.5% (inactive)
O=c1c2c(-c3ccccc3)ccnc2[nH]n1-c1ccccc1,inactive and 89.1 µM (active),
O=C(COC(=O)c1cc(=O)[nH]c2ccccc12)Nc1nc(-c2cccc(Br)c2)cs1,,150% (inactive)
O=C(Cc1ccccc1)Nc1sc2c(c1C(=O)Nc1ccc(Br)cc1)CCC2,,16.3% (inactive)
CCc1cccc(-n2nnc(-c3nsc(NC(=O)c4ccc(C)cc4)n3)c2C)c1,,10.3% (inactive)
O=C(COc1ccccc1)Nc1ccc(C(=O)N2CCCC2)cc1,89.1 µM (active),
CCCCNC(=O)Cn1c(SCc2cccc(Cl)c2)nc2ccncc21,,24.8% (inactive)
O=C(c1cc2ccccc2s1)N1CCN(c2ccccn2)CC1,,29.9% (inactive)
O=C(Cc1cccs1)Nc1ccc([N+](=O)[O-])cc1,,-7.17% (inactive)
CN(C)/C=C1/Nc2ccccc2C1=O,28.2 µM (active),
COc1ccc(Nc2cc(C(=O)NCCCN(C)c3ccccc3)c3ccccc3n2)c(OC)c1,,-12.6% (inactive)
COc1ccc(Cn2c(C(=O)O)c(CNCCc3cccs3)c3ccc(OC)cc32)cc1,,2.33% (inactive)
CCc1cc2c(cc3c(=O)n(CC(=O)N4CCN(c5cc(Cl)ccc5C)CC4)nc(CC)n32)s1,,37.4% (inactive)
Cc1ccc(CN(C(=O)c2ccccc2[N+](=O)[O-])c2ccccn2)cc1,,8.51% (inactive)
NC1=NC(c2cc(F)cc(F)c2)n2c(nc3ccccc32)N1 (centres undefined),,4.72% (inactive)

Compound,Potency,"activity, negative = inhibition"
Cc1ccc(-c2ccnc3[nH]n(-c4ccccc4)c(=O)c23)cc1,,4.79% (inactive)
COc1ccc(CCNC(=O)CCCn2c(=O)c3ccccc3n(Cc3ccc(F)cc3Cl)c2=O)cc1OC,,4.28% (inactive)
Nc1ncnc2nnsc12,,-2.97% (inactive)
CCOC(=O)N1CCC(c2cc(=O)n(-c3ccccc3)[nH]2)CC1,1.41 µM (active),
COc1ccc(CC(=O)n2nc(-c3cccnc3)nc2N)cc1,,18.7% (inactive)
COc1ccc(CNC(=O)COC(=O)c2ccc(C)c(S(=O)(=O)N3CCOCC3)c2)cc1OC,,33.4% (inactive)
O=C(/C=C/c1ccco1)NC(=S)Nc1ccccc1Br,25.1 µM (active),
Cc1nc(C)c(C(=O)N(c2ccc(C)c(C)c2)C(C(=O)NCc2ccco2)c2ccccc2)s1 (centres undefined),79.4 µM (active),
COc1cc(C(=O)NCCc2csc3nc(-c4ccccc4C)nn23)cc(OC)c1OC,,-0.325% (inactive)
Oc1ccc(N=Cc2sc3ccccc3c2Cl)cc1,8.91 µM (active),
CCOCCCn1c(SCC(=O)Nc2ccc(CC)cc2)nc2ccccc2c1=O,,2.09% (inactive)
Cc1cc(C)c2nc(N3CCC(C(=O)NCCN4CCOCC4)CC3)sc2c1,,12.1% (inactive)
COc1ccc(Cc2nnc(NC(=O)c3cc(OC)c(OC)c(OC)c3)s2)cc1OC,,-6.07% (inactive)
CCc1ccc(-c2cc(C(=O)NN3CCN(C)CC3)c3ccccc3n2)cc1,,25.1% (inactive)
CCOC(=O)C1CCCN(C(=O)Cn2ncc3c(C)n(Cc4ccc(F)cc4)c(C)c3c2=O)C1 (centres undefined),,18.1% (inactive)
CN(N=O)c1ccc(C=C2c3ccccc3-c3ccccc32)cc1,,-8.63% (inactive)
COc1ccc(NC(=O)COCc2cc(-c3ccco3)on2)cc1,,-14.4% (inactive)
COC(=O)c1ccc(Cn2c(SCC(=O)N(C)c3ccccc3)nc3ccccc32)cc1,,-4.29% (inactive)
CS(=O)(=O)c1ccc(Cl)c(NC(=O)COC(=O)c2ncc(Cl)c(Cl)c2Cl)c1,,27.4% (inactive)
COc1cc(OC)cc(-c2nc3nc(C)c(CCC(=O)Nc4ccc(C)cc4)c(C)n3n2)c1,,25.1% (inactive)
COc1ccccc1CNC(=O)Cn1nc(C)c2nn(-c3ccc(Cl)cc3)c(C)c2c1=O,,19.7% (inactive)
Cc1ccc(C(=O)NNc2ncnc3ccccc23)cc1,,-4.31% (inactive)

Compound,Potency,"activity, negative = inhibition"
COc1cc2nc(SCC(=O)Nc3ccccc3F)n3nc(-c4ccccc4)nc3c2cc1OC,,-24.9% (inactive)
O=C(CSc1ccccc1)Nc1cccc(S(=O)(=O)N2CCOCC2)c1,,-11.4% (inactive)
Cn1c(=O)cc(OCC(=O)N2CCN(c3ccccc3)CC2)c2ccccc21,,4.97% (inactive)
CC(=O)N(C1=C(Cl)C(=O)c2ccccc2C1=O)c1ccc(C(=O)O)cc1,3.16 µM (active),
CCN(C(=O)COC(=O)CCOc1cccc(C)c1)c1c(N)n(Cc2ccccc2)c(=O)[nH]c1=O,,22.8% (inactive)
COCCNC(=O)Nc1ccc2nc(-c3ccco3)c(-c3ccco3)nc2c1,2.82 µM (active),
Cc1ccc(NC(=O)Cc2ccc(NC(=O)N3CCCCc4ccccc43)cc2)cc1,,11.6% (inactive)
COc1cccc(C(=O)NC(=O)Nc2ccc(-c3cc(C(F)(F)F)nn3-c3ccccc3)cc2)c1,,-5.55% (inactive)
CCOC(=O)c1ccc(NC(=O)CCS(=O)(=O)c2ccc(C)cc2)cc1,,8.77% (inactive)
Cc1cccc(NC(=O)CSc2nnc(CNC(=O)c3cccc(C)c3)n2-c2ccccc2)c1,,-1.81% (inactive)
CCOc1c(CNCc2ccc(C(=O)O)cc2)cccc1OC,,-4.83% (inactive)
Cc1cc2occ(CC(=O)NNC(=O)c3ccccc3F)c2cc1C,,9.31% (inactive)
CC1(C)CC(=O)c2cc(C(=O)NCc3ccccc3)c(=O)[nH]c2C1,,-3.14% (inactive)
CC1CCN(S(=O)(=O)c2ccc3c(ccn3CCC(=O)NCc3ccc(N(C)C)cc3)c2)CC1,,-7.35% (inactive)
O=C(OCN1C(=O)c2ccccc2C1=O)/C(=C\c1ccco1)NC(=O)c1ccccc1,,-18.1% (inactive)
COc1cc(Cl)ccc1Nc1ncc(C(=O)N2CCN(c3ccccc3OC)CC2)c2ccccc12,,25.4% (inactive)
O=C(Nc1c(-c2ccc(F)cc2)nc2ccccn12)c1cccc(F)c1,,-14.9% (inactive)
Cc1ccc(NC(=O)c2nc(S(=O)(=O)Cc3cccc(C)c3)ncc2Cl)cc1,,-13.9% (inactive)
COc1ccc(S(=O)(=O)Nc2cccc3cccnc23)c(N)c1,,13.3% (inactive)
CCNC(=O)Cn1nc(C)n2c(cc3c(OC)cccc32)c1=O,,2.21% (inactive)

# Reference: PubChem BioAssay AID588590 (National Center for Advancing Translational Sciences (NCATS), 2011)
